Compounds without any hit were thinned out: in the full panel of roughly 79,000, 15% have a hit. No stated cut-off is given here; in the data, active means growth inhibition above about 70%; inactive means the rest.
Legend:
[1] = NCI Yeast Anticancer Drug Screen. Data for the rad50 strain (AID 155);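 further: 0% = growth of vehicle-only cultures of the same strain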; details: S. cerevisiae rad50 strain growth inhibition; at 50.0 µM; active compounds read high
How it was run: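 Readout: growth inhibition relative to vehicle-treated cultures. Compound exposure was carried out in a genetically defined yeast strain deficient in DNA damage repair.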

[2] = NCI Yeast Anticancer Drug Screen. Data for the mec2-1 strain (AID 157); details: S. cerevisiae mec2-1 strain, at 50.0 µM, active compounds read high
How it was run: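 Each compound was tested on mec2-1 yeast, a strain altered in DNA damage repair or cell cycle control. Growth inhibition is reported relative to vehicle.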

[3] = NCI Yeast Anticancer Drug Screen. Data for the sgs1 mgt1 strain (AID 161);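 further: 0% = growth of cultures given vehicle only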; details: S. cerevisiae sgs1 mgt1 strain, at 50.0 µM, active compounds read high
How it was run: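 Mutant yeast exposed to compound; growth scored against vehicle-only wells.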

[4] = NCI Yeast Anticancer Drug Screen. Data for the cln2 rad14 strain (AID 165);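 further: 0% = growth equal to vehicle treated cultures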; details: S. cerevisiae cln2 rad14 strain, at 50.0 µM, active compounds read high
How it was run: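 Test compounds were added to cln2 rad14 yeast cultures; inhibition of growth was then determined by comparison with vehicle treatment.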

[5] = NCI Yeast Anticancer Drug Screen. Data for the bub3 strain (AID 167); details: S. cerevisiae bub3 mutant strain, at 50.0 µM, active compounds read high
How it was run: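 Readout: yeast growth inhibition, expressed relative to vehicle-only wells. The test organism is a mutant strain from a panel with lesions in DNA repair or checkpoint genes.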

[6] = NCI Yeast Anticancer Drug Screen. Data for the mlh1 rad18 strain (AID 175); details: S. cerevisiae mlh1 rad18 strain growth inhibition; at 50.0 µM; active compounds read high
How it was run: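 Inhibition values reflect reduced growth of mutant yeast versus vehicle-treated controls following compound exposure; the mutations affect DNA damage repair.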

Measured: growth inhibition

COC(=O)CN(C(=O)c1ccc(OC(C)=O)cc1)c1ccccc1
inactive: [1] 4.25% | [2] 23.3% | [3] -6.7% | [4] 9.1% | [5] 3.45% | [6] -28.1%

CCOC(=O)c1[nH]n(-c2ccccc2)c(=O)c1/C=N/C(=S)NCCc1ccc(OC)c(OC)c1
inactive: [1] 2.05% | [2] -0.6% | [3] 5.4% | [4] -10.8% | [5] -21% | [6] 13.2%

O=C1/C(=C/c2ccccc2)N=C(c2ccccc2)N1n1c(-c2ccccc2)nc2ccccc2c1=O
inactive: [1] 7.5% | [2] 0.35% | [3] 24.4% | [4] 17.8% | [5] -4.05% | [6] 21.8%

C#CCC(O)c1ccc(OC)c(OCc2ccccc2)c1 (stereo unspecified)
inactive: [1] -6.05% | [2] -17.9% | [3] 18.6% | [4] 4.4% | [5] 4.45% | [6] -1.4%

O=[N+]([O-])c1ccccc1N=NNc1ccccc1[N+](=O)[O-]
inactive: [1] 9.65% | [2] -4% | [3] 1.9% | [4] -26.6% | [5] 3.1% | [6] 3%

C#CCN(Cc1ccc2nc(-c3ccccc3)c(Cl)nc2c1)c1ccc(Cl)c(Cl)c1
inactive: [1] -15.2% | [2] -6.4% | [3] -2.25% | [4] -37.5% | [5] -16.4% | [6] -18.2%

CN(C)Cc1c(-c2ccc(Br)cc2)oc(-c2ccc(Br)cc2)c1Br
inactive: [1] -31.1% | [2] -8.7% | [3] -13.9% | [4] -10.4% | [5] 4.5% | [6] 7.2%

CC(CN(C)C)N(C)C (stereo unspecified)
inactive: [1] -14.7% | [2] -34.5% | [3] -41.6% | [4] -7.75% | [5] -4.6% | [6] 0.15%

COc1ccc(Cc2ccc3[nH]c(=O)cc(C)c3c2)cc1S(=O)(=O)O
inactive: [1] 33.8% | [2] -17.6% | [3] -15.5% | [4] 41.7% | [5] -17.7% | [6] 8.95%

Clc1ccc2c(c1)CCc1cccnc1C2=C1CCNCC1
inactive: [1] 8.55% | [2] -4.5% | [3] -20.6% | [4] 16.1% | [5] 0.4% | [6] -15.1%

CC(C)(C)[Si](C)(C)OCC1CCC(n2cnc3c(=O)[nH]cnc32)O1 (stereo unspecified)
inactive: [1] 14.7% | [2] -6.75% | [3] 7.6% | [4] -4.1% | [5] 12.8% | [6] -7.25%

C=CS(=O)(=O)c1ccc(Nc2cc(S(=O)(=O)O)c(N)c3c2C(=O)c2ccccc2C3=O)cc1
inactive: [1] -20.2% | [2] -30.9% | [3] -4.1% | [4] 2.9% | [5] -19.3% | [6] -36.1%

NC(CCC(=O)Nc1cccc2ccccc12)C(=O)O (stereo unspecified)
inactive: [1] 27.6% | [2] 1.65% | [3] 16.5% | [4] 12.4% | [5] 17.2% | [6] -3.15%

COc1ccc(OC)c(NC(=O)Oc2cc(C)c(Cl)c(C)c2)c1
inactive: [1] 5.85% | [2] -1.85% | [3] 7.1% | [4] 8.25% | [5] 9.1% | [6] 6.35%

CC(=O)N(c1c(N)[nH]c(=O)n(C)c1=O)C1OC(CO)C(O)C(O)C1O (stereo unspecified)
inactive: [1] -1.65% | [2] 2.8% | [3] 19.1% | [4] -5% | [5] 4.3% | [6] 12.4%

CCCCCCCCCCCCCCCCSc1ccncc1NN=O
inactive: [1] 36.2% | [2] -2% | [3] 17.1% | [4] -10.5% | [5] -3.8% | [6] 2.3%

CCCCCCCCCCCCCCC(=O)Cl
inactive: [1] 9% | [2] 7.25% | [3] 5.8% | [4] 8.2% | [5] -9.95% | [6] 8.85%

Nc1ccc(S(=O)(=O)/N=C(\NS(=O)(=O)c2ccc(N)cc2)c2ccccc2)cc1
inactive: [1] 15.7% | [2] 0.65% | [3] 12.2% | [4] 16.2% | [5] 5.85% | [6] 1.45%

CN1NC2(CCCCC2)ON=C1c1ccccc1
inactive: [1] 5.35% | [2] -5.5% | [3] 11.1% | [4] 7.9% | [5] -6.35% | [6] 10.7%

CC(=O)CCC1(C)CCCC(C)(C)CC1=O (stereo unspecified)
inactive: [1] -1.3% | [2] 5.15% | [3] 3.75% | [4] -9.55% | [5] -28% | [6] -12.2%

CC(C)(C(=O)O)c1ccccc1C(=O)c1ccccc1
inactive: [1] -10.7% | [2] 12.1% | [3] 0.15% | [4] 49.3% | [5] -0.75% | [6] 14.3%

O=c1[nH]cnc2c(COCCO)c[nH]c12
inactive: [1] -18.6% | [2] 2.8% | [3] -19.5% | [4] -3.95% | [5] -34.3% | [6] -20.9%

CCCCC1C2C(S(=O)(=O)c3ccccc3)=NOC2C=CN1C(C)=O (stereo unspecified)
inactive: [1] -6.4% | [2] -9% | [3] 1.55% | [4] 7.55% | [5] 3.25% | [6] 10.3%

O=Cc1c(CO)cc(O)c(O)c1O
inactive: [1] -12.4% | [2] -0.1% | [3] 16.1% | [4] -30.6% | [5] 2.9% | [6] 6.55%

COC(=O)C1=C(\O)C[C@@]2(C)CC[C@@H](C(=O)OC)C2C/C=C\1C(=O)OC (stereo partly specified)
inactive: [1] -4.75% | [2] -6.25% | [3] 0.05% | [4] 11.1% | [5] -8.6% | [6] 34.8%

COS(=O)(=O)Cc1ccccc1
inactive: [1] -21.6% | [2] -15% | [3] -16.8% | [4] -19.2% | [5] -12.3% | [6] 8.45%

S=C(Cc1cccc2ccccc12)N1CCN(c2ccc(Cl)cc2)CC1
inactive: [1] -17% | [2] -2.3% | [3] -16% | [4] -7.9% | [5] -9.95% | [6] -0.55%

CS(=O)(=O)Nc1ccccc1-c1nc2ccccc2c(=O)o1
inactive: [1] 26.6% | [2] 30.7% | [3] 27.2% | [4] 14.3% | [5] 33.2% | [6] 27.7%

Cc1nc(C)c(C(=O)NNC(=O)Cc2ccccc2)cc1C(=O)NNC(=O)Cc1ccccc1
inactive: [1] -32% | [2] 1.35% | [3] -0.9% | [4] 15.5% | [5] -5.55% | [6] -32.4%

Clc1ccc(-n2ncc3c2-c2ccccc2CCC3)cc1
inactive: [1] 31.4% | [2] -6.5% | [3] 3.5% | [4] 4.85% | [5] 48.2% | [6] 34.3%

CSc1nc2c(nc(N)n2C2OC(CO)C(O)C(O)C2O)c(=O)n1C (stereo unspecified)
inactive: [1] 3.1% | [2] 20% | [3] 26.3% | [4] 33.9% | [5] 11.2% | [6] 39.4%

COC(C(=O)[O][Ge]([CH3])([CH3])[CH3])c1ccccc1 (stereo unspecified)
inactive: [1] 13.8% | [2] -17.8% | [3] -6.85% | [4] 31.4% | [5] -2.15% | [6] -9.25%

O=C1CC[C@H]2[C@@H]3N1c1ccccc1[C@@]31CCN3C/C(=C/CBr)[C@@H]2C[C@H]31
inactive: [1] 21.4% | [2] -3.05% | [3] 6.25% | [4] 19.4% | [5] -1.8% | [6] 11.1%

CCN1c2ccccc2CC(CCN(C(C)C)C(C)C)(C(N)=O)c2ccccc21 (stereo unspecified)
inactive: [1] 40.9% | [2] 4.9% | [3] 24.8% | [4] 21.3% | [5] -3.1% | [6] -0.9%

CSc1cc(C)c(O)c(CO)c1
inactive: [1] 6.7% | [2] 2.9% | [3] 18.2% | [4] -2.35% | [5] 12.7% | [6] 3%

Cn1c(=O)c2[nH]c(C3CC(=O)CC(c4nc5c([nH]4)c(=O)n(C)c(=O)n5C)N3)nc2n(C)c1=O (stereo unspecified)
inactive: [1] -1.75% | [2] 5.1% | [3] -14.4% | [4] 1.8% | [5] -27.4% | [6] 7.15%

COC1OC2COC(c3ccccc3)OC2C(OS(=O)(=O)c2ccc(Br)cc2)C1OS(=O)(=O)c1ccc(Br)cc1 (stereo unspecified)
inactive: [1] -10.5% | [2] 13.7% | [3] -1.3% | [4] -14.7% | [5] -11.8% | [6] 21.6%

COC(=O)CC(c1ccc(OC)cc1)c1cc2c(cc1OC)OCO2 (stereo unspecified)
inactive: [1] 3.45% | [2] 3.75% | [3] 2.75% | [4] 7.5% | [5] 18.3% | [6] 15.5%

CC(=O)N(C)CCc1c[nH]c2ccccc12
inactive: [1] -18.4% | [2] -37.5% | [3] -33.9% | [4] 13.2% | [5] 9.85% | [6] -4.8%

OCC1CC(O)CN2CCc3c([nH]c4ccccc34)C2C1 (stereo unspecified)
inactive: [1] 4.6% | [2] 3.25% | [3] 11.3% | [4] -5.2% | [5] 0.1% | [6] 2.8%

Cc1cccc(C2=NC(=C3CCCCC3)C(=O)O2)c1
inactive: [1] 4.5% | [2] 6.6% | [3] 5.8% | [4] 12.2% | [5] 4% | [6] 20.9%

— PubChem BioAssay (NCI)
